Inconclusive results are not listed. Activity calls are given as the source filed them. The call rests on the fitted dose curve; in most records, active means well fitted curve in the direction sought with a large enough effect; inconclusive means small, poorly fitted or top-dose-only effect, or another doubt; inactive means no such curve, though single readings can be large; an effect the other way counts as inactive or inconclusive.
Key:
[1] = qHTS of pediatric cancer cell lines to identify multiple opportunities for drug repurposing: Primary screen for RD cells (AID 1347104); further: nearly all actives have a fitted effect of over 55% in size
Summary of the method: (§1)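 500-1,000 cells/well; 5 h pre-incubation 37 °C/5% CO2; compound pinned; 48 h; CellTiter-Glo, 15 min RT; luminescence. MIPE 11-pt from 0.78 nM, NPC 8-pt from 0.59 nM final. Bortezomib 2.3 µM final as positive control.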

[2] = qHTS of pediatric cancer cell lines to identify multiple opportunities for drug repurposing: Primary screen for MG 63 (6-TG R) cells (AID 1347105); further: nearly all actives have a fitted effect of over 50% in size
Summary of the method: as §1

[3] = qHTS of pediatric cancer cell lines to identify multiple opportunities for drug repurposing: Primary screen for control Hh wild type fibroblast cells (AID 1347106);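 further: series mostly up to about 46 µM; a drop in luminescence marks cytotoxicity and a rise apparent proliferation; nearly all actives have a fitted effect of over 55% in size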
Summary of the method: (§2)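 Viability after 48 h compound treatment at 37C, 500-1,000 cells/well, read as ATP luminescence with CellTiter-Glo. Primary screens used 11-point (MIPE, 0.78 nM-46 µM) or 8-point (NPC, 0.59 nM-46 µM) final concentrations; follow-up screens used 11-point dilutions.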

[4] = qHTS of pediatric cancer cell lines to identify multiple opportunities for drug repurposing: Primary screen for Rh30 cells (AID 1347107); further: series mostly up to about 46 µM; nearly all actives have a fitted effect of over 75% in size
Summary of the method: as §2

[5] = qHTS of pediatric cancer cell lines to identify multiple opportunities for drug repurposing: Primary screen for Rh41 cells (AID 1347108);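 further: series mostly up to about 46 µM; luminescence drop marks cytotoxic hits; nearly all actives have a fitted effect of over 70% in size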
Summary of the method: as §1

[6] = qHTS of pediatric cancer cell lines to identify multiple opportunities for drug repurposing: Confirmatory screen for NB1643 cells (AID 1347109); further: nearly all actives have a fitted effect of over 45% in size
Summary of the method: as §2

[7] = qHTS of pediatric cancer cell lines to identify multiple opportunities for drug repurposing: Confirmatory screen for A673 cells (AID 1347110);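 further: cells exposed to compound for 48 h before the viability read; nearly all actives have a fitted effect of over 65% in size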
Summary of the method: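 qHTS titration format: primary MIPE 0.78 nM-46 µM (11 pts), NPC 0.59 nM-46 µM; confirmation 11 pts. 48 h, CTG luminescence.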

[8] = qHTS of pediatric cancer cell lines to identify multiple opportunities for drug repurposing: Confirmatory screen for BT-12 cells (AID 1347112); further: nearly all actives have a fitted effect of over 55% in size
Summary of the method: as §2

[9] = qHTS of pediatric cancer cell lines to identify multiple opportunities for drug repurposing: Confirmatory screen for LAN-5 cells (AID 1347113); further: nearly all actives have a fitted effect of over 65% in size
Summary of the method: as §2

[10] = qHTS of pediatric cancer cell lines to identify multiple opportunities for drug repurposing: Confirmatory screen for DAOY cells (AID 1347114); further: nearly all actives have a fitted effect of over 65% in size
Summary of the method: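 Viability measured as metabolically active cells via CellTiter-Glo luminescence following 48 hours of compound exposure, 11-point dilutions in confirmatory testing. 500-1,000 cells/well plated 5 hours before dosing; controls were DMSO and 2.3 µM bortezomib.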

[11] = qHTS of pediatric cancer cell lines to identify multiple opportunities for drug repurposing: Confirmatory screen for NB-EBc1 cells (AID 1347115);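 further: cells exposed to compound for 48 h before the viability read; nearly all actives have a fitted effect of over 45% in size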
Summary of the method: as §2

[12] = qHTS of pediatric cancer cell lines to identify multiple opportunities for drug repurposing: Confirmatory screen for BT-37 cells (AID 1347117); further: nearly all actives have a fitted effect of over 55% in size
Summary of the method: as §2

[13] = qHTS of pediatric cancer cell lines to identify multiple opportunities for drug repurposing: Confirmatory screen for MG 63 (6-TG R) cells (AID 1347119); further: nearly all actives have a fitted effect of over 55% in size
Summary of the method: as §2

[14] = qHTS of pediatric cancer cell lines to identify multiple opportunities for drug repurposing: Confirmatory screen for control Hh wild type fibroblast cells (AID 1347121); further: nearly all actives have a fitted effect of over 70% in size
Summary of the method: as §2

[15] = qHTS of pediatric cancer cell lines to identify multiple opportunities for drug repurposing: Confirmatory screen for Rh41 cells (AID 1347123);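 further: 48 h compound exposure; nearly all actives have a fitted effect of over 60% in size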
Summary of the method: as §2

[16] = qHTS of pediatric cancer cell lines to identify multiple opportunities for drug repurposing: Confirmatory screen for RD cells (AID 1347124);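 further: cells exposed to compound for 48 h before viability readout; nearly all actives have a fitted effect of over 65% in size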
Summary of the method: as §2

[17] = qHTS of pediatric cancer cell lines to identify multiple opportunities for drug repurposing: Confirmatory screen for Saos-2 cells (AID 1347127); further: nearly all actives have a fitted effect of over 60% in size
Summary of the method: as §2

Measured: Potency

Cc1cc(O)c(C)c(C)c1O
inactive: [1] | [2] | [3] | [4] | [5]

CO[C@]1(NC(=O)CSC(F)F)C(=O)N2C(C(=O)O)=C(CSc3nnnn3CCO)CO[C@H]21
inactive: [1] | [2] | [3] | [4] | [5]

CC(C)NC(=O)c1ccc(C=O)cc1
inactive: [1] | [2] | [3] | [4] | [5]

CN(C)CCN(Cc1ccsc1)c1ccccn1
inactive: [1] | [2] | [3] | [4] | [5] | [6] | [7] | [8] | [9] | [10] | [11] | [12] | [13] | [14] | [15] | [16] | [17]

CCOC(=O)OCC/C(SC(=O)OCC)=C(\C)N(C=O)Cc1cnc(C)nc1N
inactive: [1] | [2] | [3] | [4] | [5]

O=C(O)/C=C(\CC(=O)O)C(=O)O
inactive: [1] | [2] | [3] | [4] | [5]

COc1ccc(/C(C)=C/C(=O)O)c(OC)c1
inactive: [1] | [2] | [3] | [4] | [5]

CC(=O)N(c1onc(C)c1C)S(=O)(=O)c1ccc(N)cc1
inactive: [1] | [2] | [3] | [4] | [5]

CC(C)(C)NCC(O)COc1ccccc1OCC1CCCO1 (configuration not stated)
inactive: [1] | [2] | [3] | [4] | [5]

CCOC(=O)C(=O)c1csc(NC=O)n1
inactive: [1] | [2] | [3] | [4] | [5]

CO/N=C(/C(=O)N[C@@H]1C(=O)N2C(C(=O)OCOC(=O)C(C)(C)C)=C(C)CS[C@H]12)c1csc(N)n1
inactive: [1] | [2] | [3] | [4] | [5]
